The source of these data is PubChem BioAssay (Tox21).

Experiment [1] is described as follows: qHTS assay to identify small molecule antagonists of the estrogen related receptor (ERR) signaling pathway from Tox21 library - cell viability counter screen (AID 1224834). Note: nearly all actives have a fitted effect of over 30% in size. Note: potency is the fitted concentration of half-maximal effect. An outline of the steps:
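ERR cells, 2,000/well; 6 h settle at 37 C/5% CO2; pin-tool compound transfer in DMSO; 17.5 h at 37 C; CellTiter-Fluor, 30 min; fluorescence intensity.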
On the technique in general: In qHTS, concentration-response curves come from the screen itself.

The target in experiment [2] is Nuclear receptor subfamily 1 group I member 3 (Homo sapiens) (UniProt Q14994). The experiment is described as follows: qHTS assay to identify small molecule antagonists of the constitutive androstane receptor (CAR) signaling pathway (AID 1224838).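 Note: HepG2 cells stably expressing hCAR with CYP2B6 luciferase reporter stimulated by CITCO; nearly all actives have a fitted effect of over 40% in size.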 Note: potency is the fitted concentration of half-maximal effect. In short, it runs like this: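 Antagonist mode used CITCO at a final 50 nM to activate CAR in human hepatoma HepG2 cells carrying stable hCAR and a 2.2 kb CYP2B6 promoter-luciferase construct. Compounds were tested at 15 concentrations over 24 h, with luminescence as the end point.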

Experiment [3] shares this target. Briefly: qHTS assay to identify small molecule agonists of the constitutive androstane receptor (CAR) signaling pathway (AID 1224839). Note: nearly all actives have a fitted effect of over 15% in size. An outline of the steps: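 Stable hCAR/CYP2B6-2.2kb HepG2 line in DMEM with 10% FBS; compounds (15 concentrations) and 0.75 uM PK11195 final, 24 h at 37 C/5% CO2, then ONE-Glo luminescence after 30 min.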
Experiment [4] can be described thus: qHTS assay to identify small molecule antagonists of the estrogen related receptor signaling pathway with the pleiotropic PPARgamma coactivator (PGC) from Tox21 10K library - cell viability counter screen (AID 1224840; active = well fitted cell-killing curve with a large enough effect in the repeat runs, not every such curve was filed as active; note: nearly all actives have a fitted effect of over 40% in size; note: potency is the fitted concentration of half-maximal effect). In short, it runs like this: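 Multiplexed viability counter screen in the PGC/ERR cell line: cells treated with DMSO-dissolved compounds for 17.5 hours at 37 C, then viability measured as CellTiter-Fluor fluorescence.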

The nature of experiment [5]: qHTS assay to identify small molecule agonists of the hypoxia (HIF-1) signaling pathway - cell viability counter screen (AID 1224844; calls by dose curve; note: nearly all actives have a fitted effect of over 50% in size; note: potency is the fitted concentration of half-maximal effect). In short, it runs like this:
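Cytotoxicity was measured in parallel with the HRE-driven beta-lactamase readout: after 17 hrs of compound exposure at 37C, HRE-bla ME-180 cells received CellTiter-Glo and luminescence was recorded 30 min later.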

Experiment [6] is described as follows: qHTS assay to identify small molecule agonists of H2AX (AID 1224845; active = well fitted activation curve with a large enough effect in the signal ratio in the repeat runs, not every such curve was filed as active; the % refers to the signal ratio). In short, it runs like this: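 Wild-type CHO-K1 cells plated overnight, then exposed 3 hr at 37C to compounds at 15 concentrations (0.76% DMSO). Lysed, then HTRF anti-pH2AX(S139)-cryptate/anti-H2AX-d2 detection after 24 hr at room temperature; emissions 665 and 620 nm.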
The nature of experiment [7]: qHTS RealTime-Glo MT Cell Viability Assay in HepG2 cells - 24 hour (AID 1224867). Note: nearly all actives have a fitted effect of over 50% in size. Note: potency is the fitted concentration of half-maximal effect. In short, it runs like this:
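Viability was tracked continuously by NanoLuc luminescence from prosubstrate reduced by living HepG2 cells, at successive time points over 40 h of compound exposure. Cells with reagent were preincubated 5 h at 37 °C before compound addition.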

Experiment [8] can be described thus: A CellTox Green Cytotoxicity Assay to monitor cytotoxicity in HEK293 cells - 0 hour (AID 1224869). Note: nearly all actives have a fitted effect of over 50% in size. Note: potency is the fitted concentration of half-maximal effect. An outline of the steps:
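Cells (HEK293, 600/well) and dye reagent are dispensed together. After 5 h at 37 C, 23 nL compound is pinned in. Plates stay at 37 C for 40 h with fluorescence read at 0h, 8h, 16h, 24h, 32h and 40h.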

The target of experiment [9] is Luciferin 4-monooxygenase (Photinus pyralis) (UniProt P08659). Briefly: qHTS assay to identify small molecule inhibitors of firefly luciferase (AID 1224835). Note: nearly all actives have a fitted effect of over 25% in size. Note: potency is the fitted concentration of half-maximal effect. An outline of the steps: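 Quantitative HTS format; KM concentrations of both substrates. Purified P. pyralis FLuc activity quantified from luminescence images.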
The nature of experiment [10]: qHTS assay to identify small molecule antagonists of the estrogen related receptor signaling pathway with the pleiotropic PPARgamma coactivator (PGC) from Tox21 10K library (AID 1224841; call rule not given here; note: actives are mostly falling curves and most rising ones were filed inactive; nearly all actives have a fitted effect of over 50% in size; note: potency is the fitted concentration of half-maximal effect). In short, it runs like this: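 Steps: plate 2,000 PGC/ERR cells per well; incubate 6 h at 37 C with 5% CO2; transfer compounds from DMSO stocks by pin tool; incubate 18 h at 37 C; add One-Glo; measure luminescence 30 min later.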

Experiment [11] can be described thus: qHTS assay to identify small molecule agonists of the estrogen related receptor signaling pathway with the pleiotropic PPARgamma coactivator (PGC) from Tox21 10K library (AID 1224842). Note: nearly all actives have a fitted effect of over 15% in size. An outline of the steps:
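PGC/ERR reporter cells (NTP line) were seeded 2,000 per well, rested 6 h at 37 C/5% CO2, then pin-dosed with compounds in DMSO for 18 h at 37 C; luciferase read by One-Glo luminescence after 30 min at room temperature.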

Experiment [12] addresses Thyrotropin receptor (Homo sapiens) (UniProt P16473). Briefly: qHTS assay to identify small molecule agonists of the thyroid stimulating hormone receptor (TSHR) signaling pathway (AID 1224843; calls by dose curve; note: nearly all actives have a fitted effect of over 45% in size). An outline of the steps:
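Compounds are titrated over 15 concentrations, in triplicate, onto TSHR-HEK293 cells seeded at 800/well. Plates sit 30 min at room temperature before cAMP-d2 and anti-cAMP cryptate are added; signal is read after a further hour.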

Experiment [13] can be described thus: qHTS assay to identify small molecule agonists of H2AX - cell viability counter screen (AID 1224847; calls by dose curve; note: nearly all actives have a fitted effect of over 30% in size; note: potency is the fitted concentration of half-maximal effect). An outline of the steps:
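Viability of CHO-K1 (wild type) cells after 3 hr compound exposure was measured by CellTiter-Glo luminescence.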

The nature of experiment [14]: qHTS assay to identify small molecule antagonists of the estrogen related receptor (ERR) signaling pathway from Tox21 library (AID 1224848). Note: nearly all actives have a fitted effect of over 50% in size. Note: potency is the fitted concentration of half-maximal effect. An outline of the steps:
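First, 2,000 ERR cells per well were plated and held 6 h at 37 C/5% CO2. Next, compounds in DMSO were pinned in and left 18 h at 37 C. Finally, ONE-Glo was added and luminescence read after 30 min at room temperature.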

Experiment [15] is described as follows: qHTS assay to identify small molecule agonists of the estrogen related receptor (ERR) signaling pathway from Tox21 library (AID 1224849; calls by dose curve; note: nearly all actives have a fitted effect of over 15% in size). Conditions: ERR reporter cell line, ONE-Glo luciferase, 18 h; at 92.4 µM (top of the series). An outline of the steps:
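Cells carrying the ERR reporter were plated and allowed to settle for 6 h, exposed to library compounds for 18 h at 37 C, then lysed with ONE-Glo and luminescence measured.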

Experiment [16] is described as follows: qHTS RealTime-Glo MT Cell Viability Assay in HEK293 cells - 32 hour (AID 1224868). Note: nearly all actives have a fitted effect of over 50% in size. Note: potency is the fitted concentration of half-maximal effect. In short, it runs like this:
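Viability tracked continuously by luminescence as live cells reduce a prosubstrate for NanoLuc; HEK293 cells preincubated 5 h, compound-treated at 37 C, and read at 0, 8, 16, 24, 32 and 40 h.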

The nature of experiment [17]: qHTS assay to identify small molecule agonists of the constitutive androstane receptor (CAR) signaling pathway - cell viability counter screen (AID 1224836). Note: nearly all actives have a fitted effect of over 45% in size. An outline of the steps:
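Fluorescence from CellTiter-Fluor indicates live cells after 23 h exposure. The human hepatoma line expresses hCAR and a CYP2B6-2.2kb reporter. Incubation medium contains 0.75 uM PK11195 (final).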

Experiment [18] can be described thus: qHTS assay to identify small molecule antagonists of the constitutive androstane receptor (CAR) signaling pathway - cell viability counter screen (AID 1224837). Note: nearly all actives have a fitted effect of over 45% in size. An outline of the steps: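 Viability was measured with CellTiter-Fluor in a HepG2 line carrying stably transfected hCAR and a CYP2B6-2.2kb construct. Cells were exposed for 23 hr at 37 C to 15 compound concentrations with 50 nM CITCO as agonist.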

Experiment [19] is described as follows: qHTS assay to identify small molecule agonists of the hypoxia (HIF-1) signaling pathway (AID 1224846; active = well fitted activation curve with a large enough effect in the signal ratio in the repeat runs, not every such curve was filed as active; the % refers to the signal ratio). In short, it runs like this:
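Compounds from the Tox21 10K library, dissolved in DMSO, are tested for induction of a hypoxia response element–controlled beta-lactamase reporter in ME-180 cells. Exposure lasts 17 hrs at 37C after a 5 hr settling period, followed by CCF4-AM FRET substrate.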

“And” between values parts separate entries of the source, which are not always exact repeats. Equal entries are not always repeated. Inconclusive results are not listed. Some structures have more than one record in an assay (separate samples or runs), and their calls can disagree. The source made the active and inactive calls. Unless noted, calls come from the whole dose curve; as a rule, active = well fitted curve in the direction sought with a large enough effect in the repeat runs; inconclusive = weak or mixed curves; inactive = no such curve, though single readings can be large; an effect the other way counts as inactive or inconclusive.
% is set by controls: 0 for no effect and ±100 for the full control effect.

Luciferin 4-monooxygenase (Photinus pyralis), sequence (P08659 whole entry, looked up): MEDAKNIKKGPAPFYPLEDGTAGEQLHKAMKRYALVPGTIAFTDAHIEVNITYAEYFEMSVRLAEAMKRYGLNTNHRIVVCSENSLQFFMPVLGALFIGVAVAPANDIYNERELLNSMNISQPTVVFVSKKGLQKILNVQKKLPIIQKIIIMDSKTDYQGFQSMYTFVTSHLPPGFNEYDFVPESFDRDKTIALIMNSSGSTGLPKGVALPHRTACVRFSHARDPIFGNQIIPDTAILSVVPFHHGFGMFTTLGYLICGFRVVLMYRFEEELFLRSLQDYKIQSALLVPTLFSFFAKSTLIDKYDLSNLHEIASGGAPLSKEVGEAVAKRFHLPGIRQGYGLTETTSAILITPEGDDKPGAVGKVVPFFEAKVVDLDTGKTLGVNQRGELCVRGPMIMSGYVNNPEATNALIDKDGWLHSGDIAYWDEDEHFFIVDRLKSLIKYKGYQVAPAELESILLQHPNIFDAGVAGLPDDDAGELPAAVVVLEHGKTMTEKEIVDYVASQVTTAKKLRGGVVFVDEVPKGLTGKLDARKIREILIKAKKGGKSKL
Nuclear receptor subfamily 1 group I member 3 (Homo sapiens), sequence (Q14994 whole entry, looked up): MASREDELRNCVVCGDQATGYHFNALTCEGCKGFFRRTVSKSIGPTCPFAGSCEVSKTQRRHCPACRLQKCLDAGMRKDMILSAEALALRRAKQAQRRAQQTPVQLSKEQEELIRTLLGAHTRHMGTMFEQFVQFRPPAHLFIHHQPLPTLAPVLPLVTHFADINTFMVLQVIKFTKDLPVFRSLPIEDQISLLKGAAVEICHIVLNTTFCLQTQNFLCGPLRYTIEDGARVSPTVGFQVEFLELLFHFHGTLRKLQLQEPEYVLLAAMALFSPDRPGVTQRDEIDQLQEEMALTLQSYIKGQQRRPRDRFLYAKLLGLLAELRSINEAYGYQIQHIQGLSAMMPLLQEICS
Thyrotropin receptor (Homo sapiens), sequence (P16473 whole entry, looked up): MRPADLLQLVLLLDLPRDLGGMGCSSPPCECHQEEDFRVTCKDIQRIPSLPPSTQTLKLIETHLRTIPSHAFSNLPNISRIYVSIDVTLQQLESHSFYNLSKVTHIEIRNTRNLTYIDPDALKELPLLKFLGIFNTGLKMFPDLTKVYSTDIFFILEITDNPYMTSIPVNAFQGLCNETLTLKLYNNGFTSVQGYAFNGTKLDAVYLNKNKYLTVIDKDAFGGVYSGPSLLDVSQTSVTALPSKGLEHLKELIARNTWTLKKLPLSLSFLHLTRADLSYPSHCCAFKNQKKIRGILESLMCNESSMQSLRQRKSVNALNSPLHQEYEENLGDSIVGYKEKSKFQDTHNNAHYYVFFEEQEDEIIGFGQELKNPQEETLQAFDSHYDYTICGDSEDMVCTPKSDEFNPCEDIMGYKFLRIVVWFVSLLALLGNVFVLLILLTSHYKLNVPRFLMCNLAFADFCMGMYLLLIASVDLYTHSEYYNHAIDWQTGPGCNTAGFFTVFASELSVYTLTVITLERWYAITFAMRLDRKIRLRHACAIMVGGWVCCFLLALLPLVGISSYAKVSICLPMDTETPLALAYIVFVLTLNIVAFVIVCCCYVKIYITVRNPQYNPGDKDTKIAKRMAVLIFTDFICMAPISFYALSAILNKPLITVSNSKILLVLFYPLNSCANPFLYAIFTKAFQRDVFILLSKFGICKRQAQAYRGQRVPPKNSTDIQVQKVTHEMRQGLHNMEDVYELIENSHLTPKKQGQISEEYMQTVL

As for `CC(C)NCC(O)COc1cccc2ccccc12` (stereo not drawn), the Potency entry in experiment [1], in [2], in experiment [3], in [4], in experiment [5] and in [6] was “inactive” each time. The Potency entry in experiment [7] and in [8] was “inactive” throughout.
On to `CCCCC(CC)COC(=O)CCCCCCCC(=O)OCC(CC)CCCC` (stereo not drawn), for which the Potency in experiment [1] was 17.2 µM (active) and inactive; in experiment [2], 24.3 µM (active) and inactive; in experiment [4] it was 8.63 µM (active) and inactive; in experiment [10] it was 24.3 µM (active) and inactive; in [14], 7.7 µM (active) and inactive; in experiment [16], 6.17 µM (active) and inactive. In addition, the Potency in experiment [8] is 54.9 µM (active) and inactive. The Potency result in experiment [9], in [3], in [11], in experiment [12], in [5] and in experiment [6] was “inactive” throughout. Also, the Potency result in experiment [13] and in [7] was “inactive” each time. For the same molecule, in experiment [15], the activity change, positive = activation was -81.2% (inactive) and -2.38% (inactive).
For `CCCCCCCCCCCCN`, the Potency result in experiment [1] was “inactive and 7.7 µM (active)”; in experiment [4] it was “inactive and 12.2 µM (active)”; in experiment [13], “inactive and 20.1 µM (active)”; in experiment [7], “inactive and 24.5 µM (active)”; in [16], “inactive and 43.6 µM (active)”. The Potency entry in experiment [9], in [3], in experiment [12], in experiment [5] and in experiment [6] was “inactive” throughout.
`CC(C)(C)C1CCC(O)CC1` (stereo not drawn): the Potency entry in [1], in [17], in experiment [18], in [2], in [3] and in experiment [4] was “inactive” throughout. Also, the Potency result in experiment [12], in [5], in experiment [6], in experiment [7] and in [16] was “inactive” throughout. In experiment [19], the outcome was inactive.
`CCCCCCC(C)(C)S`: the Potency result in experiment [1], in experiment [9], in experiment [17], in experiment [3], in [4] and in [12] was “inactive” in each case. Also, the Potency result in experiment [5], in [6], in [13], in experiment [7] and in experiment [16] was “inactive” in each case. The outcome in experiment [19] was inactive.
Take `COC(=O)c1ccc(C(=O)OC)cc1`: the Potency was 24.7 µM (active) and inactive in experiment [1]; 32.1 µM (active) and inactive in [9]; 24.7 µM (active) and inactive in [4]; 4.96 µM (active) and inactive in experiment [5]; 39.4 µM (active) and inactive in experiment [16]. For the same molecule, the Potency result in experiment [3], in [12], in experiment [6], in [7] and in experiment [8] was “inactive” throughout. For the same molecule, the outcome in [19] was inactive.
Take `NCCc1ccc(O)c(O)c1`: the Potency in [1] is 54.6 µM (active) and inactive. The Potency result in experiment [9], in experiment [17], in [4], in [5], in experiment [13] and in experiment [7] was “inactive” in each case. Besides, the Potency entry in [16] and in experiment [8] was “inactive” in each case.
Consider `Cc1ccc(N)c(S(=O)(=O)O)c1`, for which the Potency entry in experiment [1], in [9], in experiment [17], in [4], in [12] and in [5] was “inactive” in each case. Further, the Potency entry in experiment [6], in [7] and in experiment [16] was “inactive” in each case. Moreover, the call in experiment [19] was inactive.
Take `S=c1nc[nH]c2nc[nH]c12`: the Potency result in experiment [9], in experiment [17], in [3], in experiment [4], in [12] and in [5] was “inactive” in each case. Also, the Potency entry in experiment [13], in experiment [7] and in experiment [8] was “inactive” each time. Also, the Potency in [16] is 16.9 µM (active).
`O=S(=O)(O)c1cc(S(=O)(=O)O)c2c(N=Nc3ccccc3)c(O)ccc2c1`: in experiment [1], the Potency was 54.7 µM (active) and 34.4 µM (active). The Potency result in [9], in experiment [2], in [3], in [12], in [5] and in experiment [13] was “inactive” throughout. For the same molecule, the Potency entry in experiment [7] and in [16] was “inactive” in each case. Further, in [19], the call was inactive.
